For 21 compounds, growth inhibition, inhibition and outcome results are on record in PubChem BioAssay.

The nature of assay [1]: antimalarial activity against Dd2 strain (AID 2302;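 active = growth inhibition above 50% at the single 2 µM test dose, taken to imply half-maximal potency below 2 µM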;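 note: 0% = DMSO untreated growth and 100% = chloroquine plus artemisinin killed control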). Particulars: P. falciparum Dd2 in RBCs, LDH growth readout, 72 h; at 2 µM; hits give high values.
A short description of assay [2]: human hepatoma cell viability loss – ATP luminescence, cytotoxicity control for P. falciparum antimalarial project, primary screen (AID 2303;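 active = inhibition above 50%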;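 note: 0% = DMSO wells and 100% = digitonin-killed cells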). The following applies: HepG2 viability, 24-48 h, at 10 µM, hits give high values.
Assay [3] has as its target L-lactate dehydrogenase (Plasmodium falciparum (isolate CDC / Honduras)) (UniProt Q27743). The assay can be described thus: PfLDH activity inhibition – cell lysate, 3D7 strain, counter-screen for P. falciparum growth inhibition project (AID 2304).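 Note: 0% = vehicle and 100% = reference inhibitor.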 Particulars: P. falciparum 3D7 crude extract, LDH APAD/NBT absorbance; at 2 µM; hits give high values.
Assay [4] is described as follows: inhibition of 3D7 malaria parasite growth – strain 3D7 (AID 2306).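 Note: 0% = DMSO wells and 100% = chloroquine plus artemisinin control wells.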 The following applies: P. falciparum 3D7 erythrocytic growth, LDH absorbance, 72 h; at 2 µM; hits give high values.
Assay [5] has as its target Calcium-dependent protein kinase 1 (Plasmodium falciparum (isolate 3D7)) (UniProt P62344). Put plainly: PfCDPK1 kinase inhibitors, biochemical, TCAMS library (AID 1159585; cut-off not given, nearly all actives have IC50 up to about 0.98 µM;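 note: inhibitors leave more ATP so luminescence rises with inhibition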). Particulars: recombinant PfCDPK1, Kinase-Glo ATP depletion luminescence. On the technique in general: Kinase-Glo reads ATP consumption through a luciferase reaction.
The target of assay [6] is Plasmodium falciparum protein kinase 6 (PK6, PF3D7_1337100) (UniProt Q8IDW1). Put plainly: PfPK6 kinase inhibitors, biochemical, TCAMS library (AID 1159586). The following applies: recombinant PfPK6, Kinase-Glo ATP depletion luminescence.
Plasmodium falciparum protein kinase 6 (PK6, PF3D7_1337100), sequence (Q8IDW1 1-305): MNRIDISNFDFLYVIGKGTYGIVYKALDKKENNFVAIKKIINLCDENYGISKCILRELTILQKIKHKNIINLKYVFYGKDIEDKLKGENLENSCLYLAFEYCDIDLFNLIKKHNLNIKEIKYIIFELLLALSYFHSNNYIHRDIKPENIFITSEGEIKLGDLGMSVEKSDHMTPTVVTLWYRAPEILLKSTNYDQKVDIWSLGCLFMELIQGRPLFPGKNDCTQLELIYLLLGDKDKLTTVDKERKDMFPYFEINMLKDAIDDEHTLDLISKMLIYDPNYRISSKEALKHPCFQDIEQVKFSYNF
The target in assay [7] is Protein kinase 7 (PK7), Plasmodium falciparum 3D7 (PF3D7_0213400) (UniProt Q7YTF7). Put plainly: inhibition of Plasmodium PK7 catalytic activity – biochemical, TCAMS antimalarial set, Kinase-Glo luminescence (AID 1159587). Particulars: recombinant PfPK7, Kinase-Glo ATP depletion luminescence.
Protein kinase 7 (PK7), Plasmodium falciparum 3D7 (PF3D7_0213400), sequence (Q7YTF7 1-343): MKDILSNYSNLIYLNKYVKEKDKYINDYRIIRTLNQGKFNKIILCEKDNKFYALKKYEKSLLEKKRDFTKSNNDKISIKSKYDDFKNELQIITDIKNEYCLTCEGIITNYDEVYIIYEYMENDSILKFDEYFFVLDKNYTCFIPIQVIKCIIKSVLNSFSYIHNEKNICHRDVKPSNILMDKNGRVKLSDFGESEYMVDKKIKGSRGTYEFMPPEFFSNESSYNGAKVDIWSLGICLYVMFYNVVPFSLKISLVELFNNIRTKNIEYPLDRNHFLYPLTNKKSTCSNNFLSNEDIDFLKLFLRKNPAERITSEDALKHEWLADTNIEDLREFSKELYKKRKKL
Assay [8] addresses Calcium-dependent protein kinase 4 (Plasmodium falciparum (isolate 3D7)) (UniProt Q8IBS5). The assay can be described thus: PfCDPK4 kinase inhibitors, biochemical, TCAMS library (AID 1159588; cut-off not given, nearly all actives have IC50 up to about 0.91 µM). The following applies: recombinant PfCDPK4, Kinase-Glo ATP depletion luminescence.

Structures are written as SMILES. A number with no mark means an inactive call. For part of these data: Results with a measured potency or affinity are listed apart. Activity calls are given as the source filed them. Unless noted, the rule behind the calls is not given here.

Calcium-dependent protein kinase 4 (Plasmodium falciparum (isolate 3D7)), sequence (Q8IBS5 whole entry, looked up): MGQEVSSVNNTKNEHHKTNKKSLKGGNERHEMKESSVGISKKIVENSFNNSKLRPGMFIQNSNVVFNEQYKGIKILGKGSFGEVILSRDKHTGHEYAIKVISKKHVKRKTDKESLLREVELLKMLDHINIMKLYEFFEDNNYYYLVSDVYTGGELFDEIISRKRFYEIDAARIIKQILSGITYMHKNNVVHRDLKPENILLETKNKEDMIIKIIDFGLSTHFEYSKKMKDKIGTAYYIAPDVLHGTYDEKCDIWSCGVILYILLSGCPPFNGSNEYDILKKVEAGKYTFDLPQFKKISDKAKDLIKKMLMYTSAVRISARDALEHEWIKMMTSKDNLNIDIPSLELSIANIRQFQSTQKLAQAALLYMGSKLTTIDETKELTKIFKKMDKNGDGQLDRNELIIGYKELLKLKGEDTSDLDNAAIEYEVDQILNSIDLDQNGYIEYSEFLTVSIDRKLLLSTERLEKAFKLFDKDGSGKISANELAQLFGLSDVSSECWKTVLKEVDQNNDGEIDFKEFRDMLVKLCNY
Calcium-dependent protein kinase 1 (Plasmodium falciparum (isolate 3D7)), sequence (P62344 whole entry, looked up): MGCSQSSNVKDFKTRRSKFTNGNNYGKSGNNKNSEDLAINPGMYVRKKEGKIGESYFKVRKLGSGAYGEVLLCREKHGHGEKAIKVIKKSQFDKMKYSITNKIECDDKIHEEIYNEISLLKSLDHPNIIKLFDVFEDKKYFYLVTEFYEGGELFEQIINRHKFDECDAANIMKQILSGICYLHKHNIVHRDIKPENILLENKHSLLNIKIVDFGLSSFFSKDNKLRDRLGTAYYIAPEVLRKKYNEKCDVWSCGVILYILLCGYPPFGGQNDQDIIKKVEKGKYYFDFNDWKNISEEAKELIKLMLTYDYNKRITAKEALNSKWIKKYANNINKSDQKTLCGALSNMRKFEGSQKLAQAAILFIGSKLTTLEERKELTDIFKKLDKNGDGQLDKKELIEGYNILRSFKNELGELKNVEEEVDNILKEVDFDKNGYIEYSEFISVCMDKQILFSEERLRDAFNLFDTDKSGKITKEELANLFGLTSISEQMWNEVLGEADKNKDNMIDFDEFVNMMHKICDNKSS
L-lactate dehydrogenase (Plasmodium falciparum (isolate CDC / Honduras)), sequence (Q27743 whole entry, looked up): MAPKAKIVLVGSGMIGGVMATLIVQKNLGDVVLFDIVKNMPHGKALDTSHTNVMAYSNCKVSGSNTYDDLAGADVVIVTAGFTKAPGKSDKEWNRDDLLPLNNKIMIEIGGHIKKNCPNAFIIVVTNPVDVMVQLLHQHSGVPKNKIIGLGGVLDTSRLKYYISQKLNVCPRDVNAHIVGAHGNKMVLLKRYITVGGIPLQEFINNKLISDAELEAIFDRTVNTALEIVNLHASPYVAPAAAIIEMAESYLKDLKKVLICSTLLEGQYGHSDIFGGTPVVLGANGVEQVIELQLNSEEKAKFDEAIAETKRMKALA

As for `COc1ccc2nccc(N3C[C@H]4C[C@@H]3CN4CCNCc3ccc4c(n3)NC(=O)CS4)c2n1`, the growth inhibition in assay [1] is 0%; in assay [4], 99% (active). The inhibition (in general, the relative decrease from the control value, in per cent) in assay [2] is 21%; in assay [3], 1%. Moreover, the outcome in assay [5], in assay [6], in assay [7] and in assay [8] was inactive.

As for `COc1ccc(-c2nccc(NC(N)=NCc3ccccc3)n2)cc1`, the figures for the growth inhibition in assay [1] and in assay [4] were 21% and 83% (active), respectively. For the same compound, the values for the inhibition in assay [2] and in assay [3] were 27% and 1%, respectively. The result in assay [5], in assay [6], in assay [7] and in assay [8] was inactive.

For the compound `COc1cc(CCNc2nc(NCc3cccc4ccccc34)nc(N3CCC(N)CC3)n2)ccc1O`, the results for the growth inhibition in assay [1] and in assay [4] were 59% (active) and 100% (active), respectively. Besides, the inhibition in assay [2] was 16%; in assay [3], 5%. In addition, the result in assay [5], in assay [6], in assay [7] and in assay [8] was inactive.

Turning to `CC(CN(C)C)C(=O)Nc1cccc(-c2ccc(-c3nc4ccc(F)cc4[nH]3)s2)c1` (stereo not drawn), the results for the growth inhibition in assay [1] and in assay [4] were 99% (active) and 100% (active), respectively. The inhibition in assay [2] is 3%; in assay [3], -6%. For the same compound, the result in assay [5], in assay [6], in assay [7] and in assay [8] was inactive.

`CCOc1ccc(-c2noc(-c3c[nH]c4ccccc4c3=O)n2)cc1`: the growth inhibition is 93% (active) in assay [1] and 99% (active) in assay [4]. For the same compound, the inhibition is -7% in assay [2] and -3% in assay [3]. Moreover, the outcome in assay [5], in assay [6], in assay [7] and in assay [8] was inactive.

`Cc1cc(=O)c2cc(-c3ccc(OC(F)(F)F)cc3)ccc2[nH]1`: the figures for the growth inhibition in assay [1] and in assay [4] were 95% (active) and 96% (active), respectively. Besides, the inhibition in assay [2] is -3%; in assay [3], 3%. Further, the outcome in assay [5], in assay [6], in assay [7] and in assay [8] was inactive.

As for `COC(=O)c1cccc(CNCc2cccc(-c3cccc(-c4nc5ccc(F)cc5[nH]4)c3)c2)c1`, the growth inhibition was 52% (active) in assay [1] and 101% (active) in assay [4]. Also, the inhibition in assay [2] was 27%; in assay [3], 1%. Also, the outcome in assay [5], in assay [6], in assay [7] and in assay [8] was inactive.

In the case of `COc1ccccc1Cc1c(C)nc2nc(N)nc(N)c2c1C`, the results for the growth inhibition in assay [1] and in assay [4] were 2% and 96% (active), respectively. Besides, the values for the inhibition in assay [2] and in assay [3] were 69% (active) and -3%, respectively. The result in assay [5], in assay [6], in assay [7] and in assay [8] was inactive.

On to `CS(=O)(=O)CCNc1cc(N2CCc3ncnc(Nc4ccc(OCc5cccc(F)c5)c(Cl)c4)c3C2)ncn1`, for which the results for the growth inhibition in assay [1] and in assay [4] were 50% (active) and 96% (active), respectively. The inhibition in assay [2] is -17%; in assay [3] it was 5%. Also, the outcome in assay [5], in assay [6], in assay [7] and in assay [8] was inactive.

Turning to `O=C1CCCN1CCCNCc1cccc(-c2cccc(-c3nc4ccc(C(F)(F)F)cc4[nH]3)c2)c1`, the results for the growth inhibition in assay [1] and in assay [4] were 90% (active) and 101% (active), respectively. Also, the inhibition in assay [2] was 28%; in assay [3], -3%. Moreover, the outcome in assay [5], in assay [6], in assay [7] and in assay [8] was inactive.

Regarding `COc1ccc(N2CCN(CCCCNC(=O)c3ccc(NC(=O)c4ccc(Cl)cc4)cc3)CC2)c(OC)c1`, the growth inhibition was 22% in assay [1] and 97% (active) in assay [4]. Besides, the inhibition in assay [2] was 25%; in assay [3], 6%. Also, the outcome in assay [5], in assay [6], in assay [7] and in assay [8] was inactive.

`COc1cc2c(cc1OC)CN(CCCCc1ccc(NC(=O)c3cc(Cl)cc(Cl)c3)cc1)CC2`: the figures for the growth inhibition in assay [1] and in assay [4] were 4% and 95% (active), respectively. Also, the inhibition was 21% in assay [2] and -3% in assay [3]. Besides, the outcome in assay [5], in assay [6], in assay [7] and in assay [8] was inactive.

On to `NC1CCN(Cc2ccc(-c3cccc(-c4nc5ccccc5[nH]4)c3)cc2)C1` (stereo not drawn), for which the growth inhibition in assay [1] is -3%; in assay [4], 98% (active). The inhibition in assay [2] is 19%; in assay [3] it was 5%. For the same compound, the result in assay [5], in assay [6], in assay [7] and in assay [8] was inactive.

Consider `CC(C)Oc1cc2c(cc1NS(=O)(=O)c1ccc(-c3ccc(Cl)cc3)cc1F)CCN(C)CC2`, for which the growth inhibition was 2% in assay [1] and 88% (active) in assay [4]. Further, the inhibition was 29% in assay [2] and -1% in assay [3]. Besides, the result in assay [5], in assay [6], in assay [7] and in assay [8] was inactive.

On to `COc1cc(NC(=O)C(c2ccc(Cl)cc2)C(C)C)cc(OC)c1` (stereo not drawn), for which the figures for the growth inhibition in assay [1] and in assay [4] were 98% (active) and 99% (active), respectively. The inhibition in assay [2] was 5%; in assay [3], -3%. For the same compound, the outcome in assay [5], in assay [6], in assay [7] and in assay [8] was inactive.

`NS(=O)(=O)c1cncc(-c2ccc3nccc(-c4cn[nH]c4)c3n2)c1`: the growth inhibition is 100% (active) in assay [1] and 99% (active) in assay [4]. The values for the inhibition in assay [2] and in assay [3] were 33% and -2%, respectively. Besides, the outcome in assay [5], in assay [6], in assay [7] and in assay [8] was inactive.

Turning to `CN(c1ccccc1C(=O)Nc1cc(Cl)ccc1Oc1ccccc1)S(=O)(=O)c1ccccc1`, the figures for the growth inhibition in assay [1] and in assay [4] were 42% and 99% (active), respectively. Also, the inhibition was 47% in assay [2] and 7% in assay [3]. Besides, the result in assay [5], in assay [6], in assay [7] and in assay [8] was inactive.

Turning to `CCNc1cc(C(=O)N[C@@H](Cc2ccccc2)[C@H](O)CNC(C)(C)CSCC(C)C)cc(N2CCCC2=O)c1`, the growth inhibition was 97% (active) in assay [1] and 101% (active) in assay [4]. Moreover, the inhibition is -20% in assay [2] and -7% in assay [3]. In addition, the result in assay [5], in assay [6], in assay [7] and in assay [8] was inactive.

Consider `COc1ccc(NC(=O)Nc2ccc(-c3ccncc3)c(C(F)(F)F)c2)cc1N1CCN(C)CC1`, for which the growth inhibition in assay [1] is 62% (active); in assay [4], 101% (active). In addition, the inhibition in assay [2] is 5%; in assay [3], 2%. In addition, the result in assay [5], in assay [6], in assay [7] and in assay [8] was inactive.

Take `CCc1cn2c3c(cc(C(=O)N[C@@H](Cc4ccccc4)[C@H](O)CNC4CC4)cc13)N(CC)S(=O)(=O)CC2`: the growth inhibition in assay [1] is 99% (active); in assay [4], 98% (active). Besides, the inhibition is 13% in assay [2] and -3% in assay [3]. The outcome in assay [5], in assay [6], in assay [7] and in assay [8] was inactive.

Turning to `Cc1cnc(C(=O)Nc2ccc3c(c2)CCCN(Cc2c[nH]c4cnccc24)C3)cn1`, the growth inhibition in assay [1] was 20%; in assay [4] it was 92% (active). In addition, the inhibition in assay [2] was 0%; in assay [3] it was -3%. Also, the result in assay [5], in assay [6], in assay [7] and in assay [8] was inactive.
